# LEDGF integ inh – blocks HIV-1 LEDGF/p75-dependent DNA integration | TR-FRET IN-LEDGF/p75 DNA integration, Eu/Cy5 | inhibition, % at 3.7 µM | 370,000 tested, 0.64% active;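 active = inhibition above the screen-wide mean plus 3 SD, cut at about 13% in these data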;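 also: signal is the Cy5 over europium emission ratio at 671 and 618 nm; 0% = plate median of compound wells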
# ABHD5 PLIN5 PPI – blocks binding of human ABHD5 to perilipin-5; inhibition, % at 4 µM; AID 602281; Split G. princeps luciferase complementation, luminescence, 4 h; Q00G26+Q8WTS1; 360,000 tested, 0.78% active;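 active = inhibition above the mean inhibition across every tested compound plus 3 SD, cut at about 22% in these data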;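 also: 0% = DMSO only wells and the 100% control is not disclosed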
# UHRF1 MBD2 ctr – human UHRF1 methylated DNA binding inhibitors. inhibition, % at 4.4 µM. UHRF1 binding to methylated oligo, TR-FRET. 370,000 tested, 0.75% active. Q96T88; in the data active = inhibition above about 21%;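 also: UHRF1 SRA domain binding a hemimethylated CpG hairpin DNA probe; 0% = median of test compound wells and 100% = reference inhibitor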
# PRMT1 FP inh – blocks human protein arginine methyltransferase 1 | recombinant PRMT1, activity-based probe fluorescence polarization | 370,000 tested, 1.3% active | Q99873 | inhibition, % at 2.79 µM;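 active = inhibition above about 21% made by adding two undisclosed values, limit read from the data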
# Target sequence (Q99873 whole entry, looked up): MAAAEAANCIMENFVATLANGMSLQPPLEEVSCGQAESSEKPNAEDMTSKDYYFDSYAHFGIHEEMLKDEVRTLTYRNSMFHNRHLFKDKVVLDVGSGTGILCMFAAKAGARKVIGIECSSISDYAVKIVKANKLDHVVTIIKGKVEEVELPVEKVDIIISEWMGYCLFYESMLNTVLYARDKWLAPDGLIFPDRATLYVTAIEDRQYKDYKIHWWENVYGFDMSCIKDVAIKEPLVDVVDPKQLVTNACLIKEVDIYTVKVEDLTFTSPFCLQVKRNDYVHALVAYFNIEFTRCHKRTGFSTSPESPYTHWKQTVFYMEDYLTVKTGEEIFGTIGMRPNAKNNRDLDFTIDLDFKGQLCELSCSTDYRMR
# rCAG binder-1 – r(CAG) repeat RNA binding. 370,000 tested, 1.3% active. inhibition, % at 3 µM. TO-PRO-1 dye displacement fluorescence;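 active = inhibition above the plate cutoff, the mean of all test compounds on that plate plus 3 SD, cut at about 35% in these data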;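 also: 0% = DMSO alone and 100% = 100 µM mitoxantrone as full dye displacement; higher means more dye released from RNA so lower well fluorescence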
# MBD2 DNA inh – blocks human MBD2 binding to methylated DNA | inhibition, % at 4.4 µM | TR-FRET, MBD2 binding to methylated oligonucleotide | 370,000 tested, 0.31% active; in the data active = inhibition above about 13%
# rCAG binder conf – r(CAG) RNA repeat binding, confirmation; shares compounds with rCAG binder-1; TO-PRO-1 dye displacement fluorescence; 4,300 tested, 70% active; inhibition, % at 3 µM;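 active = inhibition above a per-plate cutoff, the mean inhibition of sample wells plus 3 SD, cut at about 35% in these data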;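 also: loss of TO-PRO-1 fluorescence as compound displaces dye from 1x1 AA loop RNA; 0% = DMSO only wells and 100% = 100 µM mitoxantrone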
# dCAG dye counter – disrupts DNA CAG TO-PRO-1 complex, flagging rCAG hits. shares compounds with rCAG binder-1. d(CAG) DNA oligo TO-PRO-1 dye displacement, fluorescence. inhibition, % at 3 µM. 4,300 tested, 94% active;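 active = inhibition above its plate's cutoff, the mean test-well inhibition plus 3 SD, cut at about 4.8% in these data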;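 also: 0% = DNA dye mix with DMSO and 100% = 100 µM mitoxantrone; hits displace the dye from DNA and so lower well fluorescence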
# DNA CAG DR – DNA CAG dye complex inhibition, dose response counter-screen | shares compounds with rCAG binder-1 | DNA CAG/GTC duplex TO-PRO-1 dye displacement fluorescence | IC50, µM | 250 tested, 20% active | AID 686960; in the data active = IC50 below about 10 µM
# dCAG TOPRO ctr – inhibits DNA CAG/GTC TO-PRO-1 complex, rCAG binder counter-screen | shares compounds with rCAG binder-1 | d(CAG) DNA duplex TO-PRO-1 dye displacement, fluorescence | IC50, µM | 30 tested, 80% active
# rCAG binder-2 – r(CAG) repeat RNA binding, TO-PRO-1 displacement. shares compounds with rCAG binder-1. r(CAG) RNA TO-PRO-1 dye displacement, fluorescence. IC50, µM. 30 tested, 100% active. AID 720651
# An asterisk follows results filed as active; x = not tested or not shown. Sampled rows, rich in hits. Any-hit rate of the full collection: about 4.1%. Unless noted, no rule for the calls is given here.
SMILES,LEDGF integ inh,ABHD5 PLIN5 PPI,UHRF1 MBD2 ctr,PRMT1 FP inh,rCAG binder-1,MBD2 DNA inh,rCAG binder conf,dCAG dye counter,others
O=C(O)c1ccc([N+](=O)[O-])cc1,7,-1,16,-1,1,13,x,x,
CCC(C)c1c(O)nc(SCC(=O)Nc2ccccc2)[nH]c1=O (configuration not stated),-3,-5,1,3,4,0,x,x,
Cc1ccc(S(=O)(=O)N(CC(=O)Nc2ccccc2C(=O)O)c2ccccc2)cc1,-6,-1,1,2,41*,2,34,8.4*,
COc1ccc2nc(-n3c(O)c(C4=c5ccccc5=NC4=O)[nH]c3=S)sc2c1,0,8,-5,3,49*,-4,94*,78*,
COc1ccc(C=C2C(=O)c3ccccc3C2=O)cc1O,0,5,-12,14,23,-21,x,x,
O=C(O)c1cccc(S(=O)(=O)N(Cc2ccccc2)c2ccc(Cl)cc2)c1,6,-2,0,-5,38*,-2,41*,12*,
CCCN1C(=O)c2ccc(C(=O)Nc3ccccc3C(=O)O)cc2C1=O,-2,5,-1,2,54*,8,36*,7.0*,
CCOC(=O)C1=C(O)/C(=C/c2ccc(OCC(=O)O)c(OC)c2)SC1=Nc1ccc(OC)cc1,7,6,2,0,52*,2,65*,20*,
Cc1ccc(S(=O)(=O)N(CC(=O)NC2CCC(C)CC2)c2cc(C)cc(C)c2)cc1 (configuration not stated),-1,x,-1,-3,2,-3,x,x,
COc1ccc(C(=O)N/N=C/c2sc3ccccc3c2O)cc1,x,-10,x,x,x,x,x,x,
O=S1(=O)c2ccc(N3CCC[C@H]3CO)cc2O[C@@H]2CCN1C2,2,x,6,0,0,3,x,x,
O=C(O)c1ccc(-n2ncc3c2/C(=C/c2cccc([N+](=O)[O-])c2)CC3)cc1,1,4,-1,1,5,0,x,x,
N#CC(=C1C=CC(=NO)C(Cl)=C1)c1ccc(Cl)cc1,0,-11,-3,4,15,2,x,x,
O=C(O)COc1ccccc1/C=N/NC(=O)COc1ccc(-c2ccccc2)cc1,-2,0,-1,6,66*,-1,64*,22*,
COc1ccc(C(=O)Nc2ccc(S(=O)(=O)Nc3cnc4ccccc4n3)cc2)cc1,2,8,-8,1,46*,-1,28,5.7*,
CC1(C(=O)NS(=O)(=O)c2cccs2)CCN1C(=O)c1ccccc1CCc1ccccc1 (configuration not stated),1,-1,7,-1,44*,2,34,7.0*,
CCc1nnc(NS(=O)(=O)c2ccc(NC(=O)c3cccc(OC)c3)cc2)s1,-2,5,1,2,39*,0,27,5.5*,
COc1ccc(-c2nn(-c3ccccc3)cc2/C=N/NC(=O)c2cccc(S(=O)(=O)Nc3ccccc3Cl)c2)cc1,6,-2,-1,-3,59*,4,55*,29*,
C[C@H]1CN(S(=O)(=O)C(C)(C)C)[C@H](CCO)/C1=C\CCO,5,x,1,-3,1,-9,x,x,
CN1CCN(c2ccc(NC(=O)c3ccc(-c4ccc(Br)cc4)o3)cc2)CC1,0,14,-3,-2,-4,0,x,x,
CCN(Cc1ccccc1)S(=O)(=O)c1c(N)n(C)c(=O)n(C)c1=O,3,1,30*,4,52*,13,3,0,
COc1cc(/C=C2\C(=N)N3N=C(S(C)(=O)=O)SC3=NC2=O)ccc1OCCOc1ccccc1C,6,1,2,3,40*,7,91*,76*,
COC(=O)[C@]12C[C@H](CC(=O)NCCCN3CCCC3=O)C(=O)N(Cc3ccccc3)C1=C[C@H](COCc1ccccc1)O[C@@H]2C,3,x,1,2,0,1,x,x,
COc1ccc(OC)c(C=NNC(=O)c2ccccc2NS(=O)(=O)c2cccs2)c1,-1,-5,0,-1,60*,-3,50*,15*,
O=C(NCc1ccccc1)c1c[nH]c2ccc(F)cc2c1=O,2,5,1,-3,3,3,x,x,
SMILES,LEDGF integ inh,ABHD5 PLIN5 PPI,UHRF1 MBD2 ctr,PRMT1 FP inh,rCAG binder-1,MBD2 DNA inh,rCAG binder conf,dCAG dye counter,others
Cc1cc(/C=C2\SC(=S)NC2=O)c(C)n1-c1cccc(O)c1,-1,5,1,1,52*,1,35*,14*,
Cc1ccc(C)c(S(=O)(=O)Nc2nc(C)c(C(=O)Nc3ccccc3)s2)c1,-3,12,2,2,46*,0,36*,9.0*,
CC(C)(C)c1ccc(CC(=O)N2CCC2(C)C(=O)NS(=O)(=O)c2cccc(OC(F)F)c2)cc1 (configuration not stated),0,-4,-1,0,52*,-3,41*,9.7*,
S=C(Nc1ccc(Cl)cc1)c1nc2ccccc2s1,2,-2,2,-1,8,-1,x,x,
Cc1ccc(-n2c(O)c(/C=N/Nc3ccc(S(=O)(=O)N4CCOCC4)cc3[N+](=O)[O-])c3ccccc3c2=O)c(C)c1,4,-6,-8,2,66*,-7,88*,71*,
CC(=O)c1sc(NS(=O)(=O)c2ccc(C)cc2)nc1-c1ccccc1,-2,-5,-1,-6,42*,1,34,7.5*,
CNc1nc(N)c([N+](=O)[O-])c(Nc2cccc(Br)c2)n1,0,x,0,-1,x,-3,x,x,
C[C@H]1O[C@@H](n2cc(F)c(=O)[nH]c2=O)[C@H](O)[C@@H]1O,0,-2,4,8,0,12,x,x,
COc1ccc(S(=O)(=O)NC(=O)C2(C)CCN2C(=O)Cc2ccc(C(C)(C)C)cc2)cc1 (configuration not stated),4,3,-1,1,42*,-6,25,4.8*,
CC[n+]1c(/C=C(\C)Nc2ccccc2)sc2ccccc21,-3,-2,2,2,-1,0,x,x,
